Where “and” joins values, the source holds several entries; their conditions need not be identical. Equal values may be shown once. Some compounds were tested as several samples or in several runs, with calls that do not always agree. Calls of active or inactive are those of the source. The calls were made as follows: active = hit-call score of the fitted dose curve at least 0.9, where 1 is the maximum; inactive = score below 0.9.
What was measured:
[1] = ATG_GLI_CIS: Attagene CIS-FACTORIAL HepG2 Assay for human Zinc Finger Protein GLI1 (AID 2282945); settings: HepG2, Attagene cis-factorial reporter mRNA, GLI element; actives raise or lower the signal
In short: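 Bidirectional curve fits relative to DMSO, using reporter mRNA levels from RT-PCR plus capillary electrophoresis. Cells were HepG2 transiently carrying cis-regulated reporter constructs, harvested 24 h after dosing.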

[2] = biological target: Bile acid receptor (Homo sapiens) (UniProt Q96RI1); assay: ATG_IR1_CIS: Attagene CIS-FACTORIAL HepG2 Assay for human Nuclear Receptor Subfamily 1 Group H Member 4 (NR1H4), IR1 submotif (AID 2282946); settings: IR1 reporter transcription, actives raise or lower the signal
In short: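 Cells (human HepG2) carry transiently transfected cis-promoter reporter transcription units. Compounds are incubated 24 h, total RNA is reverse-transcribed and amplified, and labelled fragments are resolved by capillary electrophoresis. Curves use DMSO as baseline.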

[3] = ATG_GRE_CIS: Attagene CIS-FACTORIAL HepG2 Assay for human Glucocorticoid Response Elements (GRE) (AID 2282947); settings: HepG2 GRE cis-reporter, Attagene multiplex mRNA; actives raise or lower the signal
In short: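 Assay uses human hepatoma HepG2 cells transfected with cis-promoter reporter units, exposed 24 h. mRNA from reporters detected by RT-PCR plus capillary electrophoresis; DMSO serves as negative control and baseline.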

[4] = ATG_ISRE_CIS: Attagene CIS-FACTORIAL HepG2 Assay for human Interferon Regulatory Factor 1 (IRF1) binding to an Interferon-Stimulated Response Element (ISRE) (AID 2282948); settings: HepG2 ISRE cis-reporter (Attagene), mRNA transcription readout; actives raise or lower the signal
In short: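 HepG2 cells transiently transfected with multiplexed cis-promoter reporter units; after 24 h compound exposure, reporter mRNA quantified by RT-PCR, FAM labelling, HpaI digestion and capillary electrophoresis. Bidirectional fit versus DMSO baseline.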

[5] = ATG_M_32_CIS: Attagene CIS-FACTORIAL HepG2 Assay for M32 Transcription Factor (Internal Marker) (AID 2282949); settings: HepG2 Attagene cis-factorial M32 reporter, mRNA; actives raise or lower the signal;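 also: background control marker of the multiplexed CIS panel rather than a real target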
In short: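 Following 24 h chemical exposure of HepG2 cells transiently expressing cis-promoter reporter constructs, reporter transcript levels were determined by RT-PCR with fluorescent labelling and capillary electrophoresis, then fitted bidirectionally against DMSO.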

[6] = ATG_M_06_CIS: Attagene CIS-FACTORIAL HepG2 Assay for M06 Transcription Factor (Internal Marker) (AID 2282950); settings: HepG2 Attagene CIS-FACTORIAL M06 internal marker reporter; actives raise or lower the signal
In short: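 Measured 24 h post-dosing in transiently transfected HepG2 cells, this internal-marker endpoint reports reporter mRNA via RT-PCR with fluorescent primer extension and capillary electrophoresis. DMSO served as negative control and baseline for bidirectional fitting.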

[7] = biological target: Hypoxia-inducible factor 1-alpha (Homo sapiens) (UniProt Q16665); assay: ATG_HIF1a_CIS: Attagene CIS-FACTORIAL HepG2 Assay for human Hypoxia Inducible Factor 1 (HIF1A) (AID 2282951); settings: HepG2 Attagene cis-factorial HIF1a reporter transcription; actives raise or lower the signal
In short: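 In this multiplexed cell assay, HepG2 cells bearing transfected cis reporters are dosed for 24 h and reporter mRNA is read by RT-PCR plus capillary electrophoresis; signal increases and decreases are both scored against DMSO.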

[8] = biological target: Hepatocyte nuclear factor 6 (Homo sapiens) (UniProt Q9UBC0); assay: ATG_HNF6_CIS: Attagene CIS-FACTORIAL HepG2 Assay for human Hepatocyte Nuclear Factor 6 (HNF6) (AID 2282952); settings: HepG2 Attagene cis-factorial HNF6 reporter transcription; actives raise or lower the signal
In short: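 HepG2 cells transiently transfected with cis-element-driven multiple reporter transcription units, dosed 24 h; reporter mRNA quantified by RT-PCR, FAM primer extension, HpaI digestion and capillary electrophoresis; bidirectional fit versus DMSO baseline.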

[9] = biological target: Heat shock factor protein 1 (Homo sapiens) (UniProt Q00613); assay: ATG_HSE_CIS: Attagene CIS-FACTORIAL HepG2 Assay for human Heat Shock Transcription Factor 1 (HSE) (AID 2282953); settings: HepG2 HSE cis-reporter, Attagene RNA transcription; actives raise or lower the signal
In short: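 Reporter mRNA induction in HepG2 is measured 24 h after dosing, using transiently transfected multiplexed cis-regulated reporter units. Signal comes from capillary electrophoresis of labelled RT-PCR products, with DMSO as negative control.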

[10] = ATG_MRE_CIS: Attagene CIS-FACTORIAL HepG2 Assay for human Metal Responsive Element (MRE) (AID 2282954); settings: HepG2 MRE cis-reporter transcription, Attagene multiplex; actives raise or lower the signal
In short: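 After a 24 h chemical exposure, transiently transfected HepG2 cells yield RNA whose reporter sequences are amplified, FAM-labelled and sized by capillary electrophoresis. Curves are fitted bidirectionally relative to DMSO.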

[11] = ATG_PBREM_CIS: Attagene CIS-FACTORIAL HepG2 Assay for human Phenobarbital-responsive Enhancer Module (PBREM) (AID 2282955); settings: HepG2 PBREM cis-reporter, Attagene multiplexed transcription; actives raise or lower the signal
In short: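 After a 24 h incubation with test chemical, transfected HepG2 cells yield total RNA; reporter-specific RT-PCR products are fluorescently labelled, HpaI-digested and resolved by capillary electrophoresis against ROX size standards.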

[12] = biological target: Paired box protein Pax-6 (Homo sapiens) (UniProt P26367); assay: ATG_Pax6_CIS: Attagene CIS-FACTORIAL HepG2 Assay for human Paired Box 6 (PAX6) (AID 2282956); settings: HepG2 CIS-FACTORIAL PAX6 reporter transcription, RNA readout; actives raise or lower the signal
In short: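 HepG2 cells transiently transfected with multiplexed cis-promoter reporter units (endogenous TF activity) were dosed for 24 h. Reporter mRNA was quantified by RT-PCR, 6-FAM labeling, HpaI digestion and capillary electrophoresis; bidirectional fitting versus DMSO baseline.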

[13] = ATG_PXRE_CIS: Attagene CIS-FACTORIAL HepG2 Assay for human Pregnane X Receptor Element (PXRE) (AID 2282957); settings: HepG2 Attagene CIS-FACTORIAL PXRE reporter, mRNA; actives raise or lower the signal
In short: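 HepG2 cells transiently transfected with cis-regulated multiple reporter transcription units; endogenous factor activity measured as reporter mRNA 24 h after dosing. RT-PCR, fluorescent primer extension, HpaI digestion, capillary electrophoresis; bidirectional fit versus DMSO baseline.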

[14] = ATG_PPRE_CIS: Attagene CIS-FACTORIAL HepG2 Assay for human Peroxisome Proliferator-activated Response Element (PPRE) (AID 2282958); settings: HepG2 PPRE cis-element reporter, Attagene transcription factor profiling; actives raise or lower the signal
In short: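 Multiplexed reporter transcription units under cis-regulatory promoters were transfected into HepG2 cells to capture endogenous factor activity. A 24 h incubation preceded RNA isolation and fluorescent RT-PCR fragment analysis.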

[15] = ATG_RORE_CIS: Attagene CIS-FACTORIAL HepG2 Assay for human RAR-related Orphan Receptor Element (RORE) (AID 2282959); settings: HepG2 Attagene cis-factorial RORE reporter, mRNA; actives raise or lower the signal
In short: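 Fluorescence intensity of reporter-specific cDNA fragments, separated by capillary electrophoresis, gives the signal. Source: HepG2 liver cells transiently transfected with cis-element reporters and exposed 24 h; DMSO-normalized bidirectional fit.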

[16] = ATG_Sox_CIS: Attagene CIS-FACTORIAL HepG2 Assay for human SRY-box transcription factor (SOX) (AID 2282960); settings: HepG2 Attagene cis-factorial SOX reporter, mRNA; actives raise or lower the signal
In short: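 After 24 h of chemical treatment, transfected HepG2 reporter cells are lysed for total RNA. Transcript levels come from RT-PCR with labelled primer extension and capillary electrophoresis, analysed bidirectionally versus DMSO.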

[17] = biological target: Transcription factor Sp1 (Homo sapiens) (UniProt P08047); assay: ATG_Sp1_CIS: Attagene CIS-FACTORIAL HepG2 Assay for human Specificity Protein 1 (Sp1) (AID 2282961); settings: HepG2 Sp1 cis-reporter transcription, actives raise or lower the signal
In short: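 Sp1-driven reporter mRNA, read as capillary electrophoresis fluorescence after RT-PCR, in transiently transfected HepG2 cells dosed for 24 h; signal change in either direction relative to DMSO.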

[18] = ATG_SREBP_CIS: Attagene CIS-FACTORIAL HepG2 Assay for human Sterol Regulatory Element Binding (SREBP) (AID 2282962); settings: HepG2 Attagene cis-factorial SREBP reporter, mRNA; actives raise or lower the signal
In short: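 HepG2 cells transiently transfected with multiplexed cis-element reporter units report endogenous transcription factor activity. After 24 h of chemical exposure, reporter mRNA was quantified by RT-PCR, 6-FAM labelling, HpaI digestion and capillary electrophoresis; bidirectional fits used DMSO as baseline.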

[19] = biological target: Signal transducer and activator of transcription 3 (Homo sapiens) (UniProt P40763); assay: ATG_STAT3_CIS: Attagene CIS-FACTORIAL HepG2 Assay for human Signal Transducer and Activator of Transcription 3 (STAT3) (AID 2282963); settings: HepG2, Attagene cis-factorial STAT3 reporter transcription; actives raise or lower the signal
In short: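 After a 24 h compound incubation, total RNA from MRTU-transfected HepG2 cells was converted to cDNA and reporter sequences PCR-amplified, labelled and profiled by capillary electrophoresis. Gain and loss of signal were referenced to DMSO.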

[20] = ATG_TA_CIS: Attagene CIS-FACTORIAL HepG2 Assay for human TA Basal Promoter (AID 2282964); settings: HepG2 Attagene CIS-factorial TA basal promoter reporter; actives raise or lower the signal
In short: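 Cis-factorial format in HepG2: reporters report endogenous factors, not chimeric Gal4 fusions. After 24 h treatment, reporter transcripts were measured by RT-PCR-capillary electrophoresis fluorescence, analysed bidirectionally versus DMSO.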

Measured: AC50

Transcription factor Sp1 (Homo sapiens), sequence (P08047 whole entry, looked up): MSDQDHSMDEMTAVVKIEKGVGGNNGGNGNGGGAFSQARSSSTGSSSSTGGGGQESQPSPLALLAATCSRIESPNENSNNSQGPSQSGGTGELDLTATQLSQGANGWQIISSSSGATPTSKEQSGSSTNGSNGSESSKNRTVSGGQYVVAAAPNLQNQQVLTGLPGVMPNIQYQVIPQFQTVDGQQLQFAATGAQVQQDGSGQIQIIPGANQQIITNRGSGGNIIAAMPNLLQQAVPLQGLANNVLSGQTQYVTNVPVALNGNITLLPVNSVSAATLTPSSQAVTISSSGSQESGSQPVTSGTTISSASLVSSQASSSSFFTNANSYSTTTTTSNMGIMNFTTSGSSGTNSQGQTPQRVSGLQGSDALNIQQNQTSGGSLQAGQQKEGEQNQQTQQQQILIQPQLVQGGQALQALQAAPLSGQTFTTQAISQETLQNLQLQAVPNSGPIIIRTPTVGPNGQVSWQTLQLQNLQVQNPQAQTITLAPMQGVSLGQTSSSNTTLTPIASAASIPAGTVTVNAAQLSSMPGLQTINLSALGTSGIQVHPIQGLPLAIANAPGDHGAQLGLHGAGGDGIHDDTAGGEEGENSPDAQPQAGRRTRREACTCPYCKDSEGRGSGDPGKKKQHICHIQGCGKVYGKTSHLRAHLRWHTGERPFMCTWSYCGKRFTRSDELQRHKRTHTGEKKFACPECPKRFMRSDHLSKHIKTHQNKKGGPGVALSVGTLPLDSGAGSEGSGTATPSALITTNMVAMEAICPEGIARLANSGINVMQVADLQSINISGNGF
Signal transducer and activator of transcription 3 (Homo sapiens), sequence (P40763 whole entry, looked up): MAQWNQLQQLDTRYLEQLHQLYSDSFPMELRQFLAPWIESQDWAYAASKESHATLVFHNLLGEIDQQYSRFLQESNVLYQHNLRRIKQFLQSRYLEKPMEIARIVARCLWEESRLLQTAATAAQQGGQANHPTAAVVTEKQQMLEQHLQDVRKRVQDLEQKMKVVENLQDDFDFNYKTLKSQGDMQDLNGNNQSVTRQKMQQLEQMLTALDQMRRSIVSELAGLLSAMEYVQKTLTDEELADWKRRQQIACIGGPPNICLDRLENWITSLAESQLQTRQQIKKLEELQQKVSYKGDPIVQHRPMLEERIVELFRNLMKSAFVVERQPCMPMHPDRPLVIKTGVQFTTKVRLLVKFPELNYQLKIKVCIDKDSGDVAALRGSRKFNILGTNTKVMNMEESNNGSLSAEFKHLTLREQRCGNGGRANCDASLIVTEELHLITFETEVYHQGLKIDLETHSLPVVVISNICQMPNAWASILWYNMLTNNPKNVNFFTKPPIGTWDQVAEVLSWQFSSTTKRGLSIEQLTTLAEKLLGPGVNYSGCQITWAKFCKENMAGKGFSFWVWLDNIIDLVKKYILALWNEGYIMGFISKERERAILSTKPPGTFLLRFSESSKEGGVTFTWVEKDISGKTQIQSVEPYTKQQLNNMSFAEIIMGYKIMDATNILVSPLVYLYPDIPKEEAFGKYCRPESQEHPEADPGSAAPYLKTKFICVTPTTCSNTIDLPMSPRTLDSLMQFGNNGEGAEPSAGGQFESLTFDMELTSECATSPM
Heat shock factor protein 1 (Homo sapiens), sequence (Q00613 whole entry, looked up): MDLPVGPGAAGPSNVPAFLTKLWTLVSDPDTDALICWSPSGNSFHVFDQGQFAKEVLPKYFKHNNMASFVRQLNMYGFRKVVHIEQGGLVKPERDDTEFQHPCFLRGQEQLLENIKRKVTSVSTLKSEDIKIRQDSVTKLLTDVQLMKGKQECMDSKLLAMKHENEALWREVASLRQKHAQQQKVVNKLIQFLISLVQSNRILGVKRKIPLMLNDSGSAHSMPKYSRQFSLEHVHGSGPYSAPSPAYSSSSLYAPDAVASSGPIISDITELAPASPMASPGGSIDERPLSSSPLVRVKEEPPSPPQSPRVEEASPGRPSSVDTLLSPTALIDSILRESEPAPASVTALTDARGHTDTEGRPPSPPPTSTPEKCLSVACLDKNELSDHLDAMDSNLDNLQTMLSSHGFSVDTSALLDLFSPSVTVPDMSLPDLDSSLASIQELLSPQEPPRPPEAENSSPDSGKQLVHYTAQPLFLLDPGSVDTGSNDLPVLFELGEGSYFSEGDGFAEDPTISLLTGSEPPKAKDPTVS
Hypoxia-inducible factor 1-alpha (Homo sapiens), sequence (Q16665 whole entry, looked up): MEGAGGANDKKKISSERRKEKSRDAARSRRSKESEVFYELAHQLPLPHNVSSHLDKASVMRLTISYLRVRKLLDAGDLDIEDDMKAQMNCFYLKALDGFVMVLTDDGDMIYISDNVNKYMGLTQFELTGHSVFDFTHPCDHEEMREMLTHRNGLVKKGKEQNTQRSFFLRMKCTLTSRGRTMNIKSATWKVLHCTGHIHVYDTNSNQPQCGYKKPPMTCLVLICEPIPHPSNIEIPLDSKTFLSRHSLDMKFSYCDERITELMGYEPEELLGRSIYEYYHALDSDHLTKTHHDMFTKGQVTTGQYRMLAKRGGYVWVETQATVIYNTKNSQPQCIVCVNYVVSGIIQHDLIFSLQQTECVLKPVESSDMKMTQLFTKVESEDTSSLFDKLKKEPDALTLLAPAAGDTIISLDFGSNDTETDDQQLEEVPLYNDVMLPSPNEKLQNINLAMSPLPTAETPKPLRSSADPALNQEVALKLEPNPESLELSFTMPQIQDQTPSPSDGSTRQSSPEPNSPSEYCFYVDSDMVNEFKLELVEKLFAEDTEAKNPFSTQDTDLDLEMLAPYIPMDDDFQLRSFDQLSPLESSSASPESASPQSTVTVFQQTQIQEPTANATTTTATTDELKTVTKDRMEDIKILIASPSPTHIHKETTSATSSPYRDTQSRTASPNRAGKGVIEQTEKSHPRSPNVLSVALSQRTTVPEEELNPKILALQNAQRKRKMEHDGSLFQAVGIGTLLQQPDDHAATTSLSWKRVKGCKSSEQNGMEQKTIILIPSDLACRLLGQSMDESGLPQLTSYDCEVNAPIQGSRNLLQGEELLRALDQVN
Hepatocyte nuclear factor 6 (Homo sapiens), sequence (Q9UBC0 whole entry, looked up): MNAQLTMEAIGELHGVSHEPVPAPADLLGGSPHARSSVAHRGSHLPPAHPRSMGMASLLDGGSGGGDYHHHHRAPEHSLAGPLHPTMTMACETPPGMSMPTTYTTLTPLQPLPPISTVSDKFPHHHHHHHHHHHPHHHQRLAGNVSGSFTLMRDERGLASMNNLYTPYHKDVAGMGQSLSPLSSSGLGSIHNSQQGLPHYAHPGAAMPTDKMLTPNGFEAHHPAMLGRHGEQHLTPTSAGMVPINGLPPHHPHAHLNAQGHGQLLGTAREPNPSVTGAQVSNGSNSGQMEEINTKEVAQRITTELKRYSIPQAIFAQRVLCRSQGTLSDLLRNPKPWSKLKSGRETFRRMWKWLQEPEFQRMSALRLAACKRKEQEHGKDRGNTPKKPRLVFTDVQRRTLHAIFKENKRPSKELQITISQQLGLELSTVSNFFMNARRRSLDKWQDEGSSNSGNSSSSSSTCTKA
Paired box protein Pax-6 (Homo sapiens), sequence (P26367 whole entry, looked up): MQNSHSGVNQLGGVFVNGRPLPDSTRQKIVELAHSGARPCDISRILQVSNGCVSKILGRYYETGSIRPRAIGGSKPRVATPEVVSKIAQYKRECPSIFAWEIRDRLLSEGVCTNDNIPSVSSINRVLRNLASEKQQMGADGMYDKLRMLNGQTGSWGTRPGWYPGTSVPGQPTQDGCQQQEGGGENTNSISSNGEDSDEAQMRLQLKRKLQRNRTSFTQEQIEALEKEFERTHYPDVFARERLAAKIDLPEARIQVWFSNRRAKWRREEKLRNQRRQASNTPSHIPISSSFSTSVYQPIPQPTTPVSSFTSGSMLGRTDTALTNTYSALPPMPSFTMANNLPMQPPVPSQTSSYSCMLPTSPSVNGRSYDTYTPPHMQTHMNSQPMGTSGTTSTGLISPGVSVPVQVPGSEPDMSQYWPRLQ
Bile acid receptor (Homo sapiens), sequence (Q96RI1 whole entry, looked up, the tested form may be a part): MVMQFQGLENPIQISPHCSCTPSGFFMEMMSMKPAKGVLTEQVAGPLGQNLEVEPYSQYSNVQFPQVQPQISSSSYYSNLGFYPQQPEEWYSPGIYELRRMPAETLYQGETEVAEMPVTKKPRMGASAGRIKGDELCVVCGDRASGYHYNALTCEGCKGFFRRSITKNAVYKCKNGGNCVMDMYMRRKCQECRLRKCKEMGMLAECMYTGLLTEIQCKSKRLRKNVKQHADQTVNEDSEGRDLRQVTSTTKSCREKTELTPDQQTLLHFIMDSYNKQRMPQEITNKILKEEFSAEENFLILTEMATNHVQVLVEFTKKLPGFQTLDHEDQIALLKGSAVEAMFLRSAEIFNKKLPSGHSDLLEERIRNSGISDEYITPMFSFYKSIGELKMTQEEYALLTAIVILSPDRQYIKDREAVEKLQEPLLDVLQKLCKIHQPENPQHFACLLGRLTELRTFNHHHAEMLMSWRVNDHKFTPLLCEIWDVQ

CCCCCCCCCCCCN1CCCC1=O
active: [13] 4.43 µM
inactive: all other assays above

c1ccc2c(c1)ccc1ccccc12
active: [7] 26.9 µM | [13] 58.4 µM
not listed: [8]
inactive: all other assays above

CCC(=C(c1ccc(O)cc1)c1ccc(OCCN(C)C)cc1)c1ccccc1
active: [1] 11.2 µM | [2] 1.45 µM | [3] 13.1 µM | [4] 9.63 µM | [6] 11.7 µM | [7] 4.12 µM | [8] 11.1 µM | [9] 12.1 µM and 12.3 µM | [11] 7.1 µM and 11.2 µM | [12] 7.1 µM and 9.41 µM | [13] 1.05 µM [middle of 4 runs] | [16] 7.1 µM and 11.3 µM | [17] 13.4 µM | [18] 3.6 µM | [20] 10 µM
inactive: [1] | [2] | [3] | [4] | [5] | [6] | [7] | [8] | [9] | [11] | [12] | [14] | [16] | [17] | [18] | [19] | [20]

Nc1cccc2c(N)cccc12
inactive: all assays above

NC(=O)N1C(=O)C(C(=O)c2cc(Cl)cs2)c2cc(F)c(Cl)cc21 (stereo unspecified)
active: [7] 6.79 µM | [10] 14.9 µM | [11] 11 µM | [13] 4.07 µM | [15] 13.7 µM | [18] 4.78 µM
inactive: all other assays above
